Among the data in PubChem BioAssay AID463173 (ICCB-Longwood Screening Facility, Harvard Medical School, 2010) are survival values, retold here.

Hit rate of the full screen: of about 52,000 compounds, about 4,300 (8.3%) were called active. The sample holds actives, similar compounds and a random draw of the others, so the mix is not that of the screen. Rule as the data show it: active = survival mostly below about 52% (no sharp cut-off); inactive = mostly above about 56%.

For this assay, the system named is DeltatarO mutant. Put plainly: growth inhibition of S. aureus wild type versus tarO mutant, primary screen, teichoic acid synthesis inhibitors, RN4220, OD600 (AID 463173). As to conditions: OD600, 18 h, active compounds read low, screened at 18.75 µg/mL (by protocol).
`C=CCc1c(C)nc(SC)nc1Nc1ccc(C(=O)O)cc1`: the survival was 113% (inactive).

For `COc1ccc(Cl)cc1C(=O)N1CCCC1`, the survival was 100% (inactive).

Turning to `CC(C)(C)C1CCc2c(sc(NC(=O)c3ccccc3F)c2C(=O)N2CCCCC2)C1` (stereo not given), the survival was -5% (active).

Turning to `Cc1ccc(CNC(=O)C(C)n2c(=O)cc(-c3ccccc3)c3c(C)nn(C)c32)cc1` (stereo not given), the survival was 80% (inactive).

As for `CCOC(=O)/C(C#N)=C\c1ccc(-c2cccc(C(F)(F)F)c2)o1`, the survival is 84% (inactive).

As for `COc1cccc(CNC(=O)CN2C(=O)CCn3nc(-c4cn(C)c5ccccc45)cc32)c1OC`, the survival is 76% (inactive).

With `CCOC(=O)c1ccc(N2C(=O)c3n[nH]c(-c4cccs4)c3C2c2cccc(O)c2)cc1` (stereo not given), the survival is -5% (active).

Turning to `CCC(C)NC(=O)c1cn(CC)c2ccc(S(=O)(=O)N3CCCCC3)cc2c1=O` (stereo not given), the survival is 84% (inactive).

Regarding `O=S(=O)(NCc1ccccc1Cl)c1ccc(-c2cnc(C3CC3)o2)cc1`, the survival is 101% (inactive).

Consider `Cc1ccc(-n2ncc3c(N(C)Cc4ccccc4)ncnc32)cc1`, for which the survival is 89% (inactive).

On to `CCOc1ccc(Nc2nc(N)c(C(=O)c3ccccc3Cl)s2)cc1`, for which the survival is 0% (active).

Turning to `O=S(=O)(/C=C/c1ccccc1)N1CCOCC1`, the survival is 67% (inactive).

For `Cc1cc(F)ccc1Nc1nc2ccccc2n2nnnc12`, the survival was 111% (inactive).

For the compound `Cc1ccc2oc(C(=O)N(Cc3cccc(F)c3)C3CCS(=O)(=O)C3)c(C)c2c1` (stereo not given), the survival was 76% (inactive).

For the compound `Cc1ccc(S(=O)(=O)Cn2nnnc2CN2CCC(Cc3ccccc3)CC2)cc1`, the survival was 100% (inactive).

On to `COc1ccc(-c2nc(CN3CCC(C(=O)NCCCN4CCN(c5ccccc5F)CC4)CC3)c(C)o2)cc1OC`, for which the survival was 70% (inactive).

For the compound `Cc1ccc(-c2cc3ncc4c(n3n2)-c2cc(F)ccc2OC4)cc1`, the survival was 108% (inactive).

Take `Cc1ccc(-c2nc3c(c(SCC(=O)N(C)c4ccccc4)n2)Cc2c(CO)cnc(C)c2O3)cc1`: the survival was 64% (inactive).

As to `CN(c1ccc(F)cc1)S(=O)(=O)N1CCCC(C(=O)NCc2ccccc2Cl)C1` (stereo not given), the survival is 81% (inactive).

For the compound `CC(C)=CC(=O)Nc1nnc(Cc2ccccc2)s1`, the survival is 55% (inactive).

For `CCCC(=O)Nc1nnc(SCc2cc(=O)c3ccc(C)cc3[nH]2)s1`, the survival is 122% (inactive).

Take `Cc1ccc(S(=O)Cc2ccc(C(=O)NCc3ccc(OC(C)C)cc3)o2)cc1` (stereo not given): the survival was 51% (inactive).

For `CCOc1ccc2nc(Cl)c(C3CC(c4ccc(OC)cc4)=NN3S(C)(=O)=O)cc2c1` (stereo not given), the survival is 127% (inactive).

On to `Cc1cc(C)c2c(=O)cc(C(=O)NCCc3ccc(S(N)(=O)=O)cc3)oc2c1`, for which the survival is 61% (inactive).

As to `CCOc1ccc(C(=O)NCC(c2ccc3c(c2)OCO3)N2CCN(c3ccc(F)cc3)CC2)cc1` (stereo not given), the survival was 87% (inactive).

Turning to `COC(=O)c1ccccc1NC(=O)Cn1c(CCC(=O)O)ccc1-c1ccc(C)cc1`, the survival is 45% (active).

`Cc1ccc(C2=CC(c3ccc(Cl)cc3)n3nc(-c4ccc(C)cc4)nc3N2)cc1` (stereo not given): the survival was 44% (inactive).

As to `COC(=O)c1ccc([C@@H]2Nc3c(cccc3C(F)(F)F)[C@@H]3C=CC[C@@H]32)cc1`, the survival was -3% (active).

As for `O=C(Nc1c(C(=O)Nc2ccccc2F)oc2ccccc12)c1cc2ccccc2o1`, the survival is 37% (active).

For the compound `CCc1c(C)sc2c1CCN(Cc1cccc(OC)c1)C2c1ccccc1` (stereo not given), the survival is 60% (inactive).

As for `CCCCNc1oc(-c2ccc(COc3ccccc3C)o2)nc1C#N`, the survival is 112% (inactive).

For the compound `COCCNC(=O)C1CCN(C(=O)c2cc3sccc3n2Cc2ccc(Cl)cc2)CC1`, the survival is 110% (inactive).

For the compound `Cc1cccc(C(=O)Nc2ccc3oc(-c4ccncc4)nc3c2)c1`, the survival was 62% (inactive).

As for `CCc1ccc(CNC(=O)CCn2c(=O)c3cccn3c3ccc(F)cc32)cc1`, the survival was 91% (inactive).

`CC(C)Oc1ccccc1-c1nc(SCC(=O)c2ccc(F)cc2)n[nH]1`: the survival was 40% (active).

With `CCOc1ccc(N2CC(c3nc4ccccc4n3CCCCOc3ccc(OC)cc3)CC2=O)cc1` (stereo not given), the survival is 55% (inactive).

On to `O=c1cc(-c2ccc(F)cc2)nc(SCc2nc(-c3cccc(C(F)(F)F)c3)no2)[nH]1`, for which the survival was 99% (inactive).

With `CCOC(=O)c1c(NC(=O)/C=C/c2ccccc2)sc2c1CCCC2`, the survival was 75% (inactive).

For the compound `CC(=O)c1ccc(NC(=O)Cn2c(=O)cc(C)c3c(C)nn(-c4cccc(F)c4)c32)cc1`, the survival was 81% (inactive).

As to `CSc1ncc(C(=O)Nc2ccc(F)cc2F)c(-c2ccccc2)n1`, the survival is 71% (inactive).

Consider `CCOc1ccc(C(=O)N2CC(=O)Nc3ccc(F)cc3C2c2ccc(F)cc2)cc1` (stereo not given), for which the survival was 148% (inactive).

`O=C(Nc1ccc(Cl)cc1)c1cc2c(-c3ccccc3)nn(-c3ccccc3)c2s1`: the survival was 51% (inactive).

Turning to `Cc1ccc2c(c1)-c1nc(-c3ccccc3)cc(-c3ccccc3)c1CO2`, the survival was 91% (inactive).

On to `CCC1CCCCN1CC(=O)N1CCCc2c1c(=O)oc1ccc(OCc3ccccc3)cc21` (stereo not given), for which the survival was 18% (active).

Take `CC(=O)Nc1ccc(NC(=O)c2ccc(COc3ccc(Cl)cc3Cl)o2)cc1`: the survival is 46% (active).

Regarding `COc1ccc(CNC(=O)c2ccc3nc(CCc4ccccc4)oc3c2)c(OC)c1`, the survival is 135% (inactive).

`Cc1ccccc1Cn1c(=O)n(CCCCC(=O)NCc2ccccc2Cl)c(=O)c2ccccc21`: the survival was 93% (inactive).

`Cn1c(SCCC(=O)O)nc2ccccc21`: the survival is 83% (inactive).

As to `CCn1cc(C(=O)Nc2ccc(C(C)C)cc2)c2cc(OC)c(OC)cc2c1=O`, the survival was 63% (inactive).

For `COc1ccc(CN2CCc3c(c(=O)n4ncc(C(=O)N5CCN(c6ccccc6F)CC5)c4n3C)C2)cc1`, the survival is 88% (inactive).

As to `CCOC(=O)CSc1nc(-c2ccc(OCC)cc2)cc(C(F)(F)F)c1C#N`, the survival was 67% (inactive).

`CCC(=O)N1CCN(C(=O)CC)C1c1ccccc1`: the survival was 93% (inactive).

For `CN(C)c1ccc(CNC(=O)c2ccccc2NC(=O)c2nsc3ccccc23)cc1`, the survival was 73% (inactive).

Turning to `CC(=O)c1cccc(NC(=O)c2oc3c(c2C)-c2nn(Cc4ccc(Cl)cc4)cc2CC3)c1`, the survival is 64% (inactive).

With `COc1ccc(OCc2nc3c4c(-c5ccc(OC)cc5)c(-c5ccc(OC)cc5)oc4ncn3n2)cc1`, the survival was 70% (inactive).

Take `COC(=O)c1ccc(NS(=O)(=O)c2ccc3[nH]c4c(c3c2)CCCCC4)cc1`: the survival was 91% (inactive).

With `O=C(Nc1cccc(O)c1)c1cc2nc(-c3ccc(Br)cc3)cc(C(F)(F)F)n2n1`, the survival was 120% (inactive).

With `O=C(NCCc1ccc(Cl)cc1)c1ccco1`, the survival is 98% (inactive).

`O=C(Nc1ccccc1C(F)(F)F)n1ncc2cc(Cl)ccc21`: the survival was 104% (inactive).

As for `CCc1ccc(-c2nn(CC(=O)NC3CCCCC3)c3c2cnc2ccc(OC)cc23)cc1`, the survival was 98% (inactive).

As to `CC(=O)c1ccc(NC(=O)CCn2nc(C)c(S(=O)(=O)N3CCC(C)CC3)c2C)cc1`, the survival is -5% (active).

`CCC(CC)C(=O)OCc1cc(=O)n2nc(C3CC3)sc2n1`: the survival was 62% (inactive).

Consider `CN(C(=O)CSc1nc2ccc(NC(=O)COc3ccc(Cl)cc3)cc2s1)c1ccccc1`, for which the survival is 72% (inactive).

As for `COc1ccccc1CNC(=O)c1cc2c(s1)-c1ccc(Cl)cc1SC2`, the survival was 79% (inactive).

Turning to `COC(=O)C1=C(N)OC2=C(C(=O)CCC2)C1c1ccc(OC)cc1` (stereo not given), the survival is 102% (inactive).

Consider `COc1ccc(NC(=O)CCCn2c(=O)c3cccn3c3ccccc32)c(OC)c1`, for which the survival was 57% (active).

Consider `CC1N=C2c3ccccc3N=C(SCC(=O)NCCc3ccccc3)N2C1=O` (stereo not given), for which the survival is 52% (active).

With `Oc1c(C(c2ccccc2F)N2CCC3(CC2)OCCO3)sc2nc(-c3ccco3)nn12` (stereo not given), the survival was 102% (inactive).

As to `CC(=O)c1cccc(NC(=O)c2nc(-c3ccccc3)n(-c3cccc(C)c3)n2)c1`, the survival is 64% (inactive).

For `CC1=Nc2cc(C(=O)NC3CCCC3)ccc2Sc2ccc(C)cc21`, the survival is 59% (inactive).

On to `CCCN(CCC)CCNC(=O)c1sc2nc3n(c(=O)c2c1C)CCCCC3`, for which the survival was 62% (active).

Regarding `CCSC1=C(C#N)C2(CCCCC2)C(C#N)=C(N)N1`, the survival was 68% (inactive).

Turning to `N#Cc1c(-n2ncnc2-c2cccc(Br)c2)sc2c1CCCCC2`, the survival was 23% (active).

In the case of `COCCNC(=O)CSc1nc(-c2ccccc2)[nH]c1-c1ccc(OC)cc1`, the survival was 80% (inactive).

With `COc1cc(Cl)c(C)cc1Nc1nc2ccccc2nc1NS(=O)(=O)c1ccccc1`, the survival is 116% (inactive).

Consider `O=C(Nc1ccc(F)cc1Cl)n1ncc2cc(Cl)ccc21`, for which the survival was 13% (active).

Consider `CC1CCN(C(=O)COc2ccc(C(C)C)cc2)CC1`, for which the survival was 86% (inactive).

For the compound `CCC(Sc1nc2nccnc2c(=O)n1Cc1ccc(OC)cc1)C(=O)NC1CCCCC1` (stereo not given), the survival is 104% (inactive).

For the compound `COc1ccc(-c2nc3ccccc3s2)cc1NC(=O)c1ccc(F)cc1`, the survival is 137% (inactive).

In the case of `Clc1cccc(Nc2ncnc3c2nc2n3CCCCC2)c1`, the survival was 17% (active).

In the case of `CCOc1ccc(Nc2cc(C)nc3nncn23)cc1`, the survival was 60% (inactive).

Turning to `Cc1oc(-c2cccc(Cl)c2)nc1CN1CCCC(C(=O)NCCc2ccc(Cl)cc2)C1` (stereo not given), the survival was -6% (active).

Turning to `CCc1ccccc1NC(=O)Cn1cc(C(=O)c2ccc(Cl)cc2)c(=O)c2ccc(C)nc21`, the survival is 78% (inactive).

For `Cc1ccc2nc(NC(=O)c3cc(=O)c4cc(C)c(C)cc4o3)sc2c1`, the survival was 54% (inactive).

Take `Cc1cccc(-c2nnc(SCC(=O)NC3CCCCC3)o2)c1`: the survival is 82% (inactive).

On to `Cc1cc(N2CCN(C)CC2)nc2ccc(NC(=O)Nc3ccc(F)cc3F)cc12`, for which the survival is 73% (inactive).

On to `CCOC(=O)c1ccc(Nc2nc(C)cc(C)n2)cc1`, for which the survival was 85% (inactive).

With `Cc1nnc(SCc2ccccc2)c2cc3sccc3n12`, the survival is 53% (inactive).

Take `Cc1ccc(CN2CCC(CNc3ncnc4onc(-c5ccc(Cl)cc5)c34)CC2)cc1`: the survival was 80% (inactive).

Take `NNC(=O)CSc1c(-c2cccs2)[nH]c2ccccc12`: the survival was 84% (inactive).
